# Only some compounds are listed: those with a hit (about 2.1% of all), similar ones and a draw of the others.
# KLF5 inhibitor: KLF5 expression inhibitors, primary screen, DLD-1 cells, luminescence; inhibition, % at 5 µM; DLD-1 KLF5 promoter-luciferase reporter; AID 1700, 2009; hit rate 0.23% among 290,000;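 active = inhibition above a per-plate limit of that plate's mean compound inhibition plus 3 SD, cut at about 60% in these data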;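 note: 0% = DMSO wells and 100% = LY294002 at 200 µM; higher means less KLF5 promoter-driven luciferase light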
# Wee1 stabilizer: Wee1 degradation inhibitors, primary screen, cell-based, HeLa, Wee1K328M-luciferase, luminescence. Wee1-like protein kinase (Homo sapiens), P30291. AID 1321, 2008. hit rate 1.2% among 220,000. HeLa Luc-Wee1K328M stability; 100% = proteasome inhibitor MG132 effect. reporter increase, % at 5 µM;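 active = activation above the mean of all tested compounds plus 3 SD, set per screening run, cut at about 8.8% in these data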;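 note: cells exposed to compound for 20 h before luminescence read; 0% = DMSO alone and 100% = MG132 at 30 µM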
# Target sequence (P30291 whole entry K328M): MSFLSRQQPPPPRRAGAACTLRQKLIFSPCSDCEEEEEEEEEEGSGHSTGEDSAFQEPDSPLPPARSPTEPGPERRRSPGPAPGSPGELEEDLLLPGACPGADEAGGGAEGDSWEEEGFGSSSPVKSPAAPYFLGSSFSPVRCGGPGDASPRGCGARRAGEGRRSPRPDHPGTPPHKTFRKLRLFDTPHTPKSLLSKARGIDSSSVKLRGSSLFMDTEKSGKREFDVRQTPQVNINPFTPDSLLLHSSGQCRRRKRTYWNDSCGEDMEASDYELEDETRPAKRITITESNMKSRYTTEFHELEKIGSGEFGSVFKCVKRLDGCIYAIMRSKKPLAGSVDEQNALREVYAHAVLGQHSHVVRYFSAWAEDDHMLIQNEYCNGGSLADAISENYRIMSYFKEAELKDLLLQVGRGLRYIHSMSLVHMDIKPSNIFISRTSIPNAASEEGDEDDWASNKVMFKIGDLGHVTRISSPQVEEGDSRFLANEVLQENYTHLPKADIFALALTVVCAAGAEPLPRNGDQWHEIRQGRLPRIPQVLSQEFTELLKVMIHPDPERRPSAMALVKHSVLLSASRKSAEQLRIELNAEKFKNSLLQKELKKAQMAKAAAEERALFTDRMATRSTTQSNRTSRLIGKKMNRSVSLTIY
# Platelet DG rel: inhibitors of platelet dense granule secretion, primary screen, cell-based, MLPCN, human platelets; human platelet-rich plasma, SFLLRN dense granule ATP release, luminescence; inhibition, %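 (compounds screened at 7.5 µM in platelet-rich plasma)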; hit rate 0.22% among 300,000;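 active = mean replicate score, as percent of positive control, at or above 50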
# aSyn 5UTR inh: MLPCN primary screen, SNCA 5' untranslated region. hit rate 0.82% among 300,000. inhibition, % (tested at 7.5 µM). alpha-synuclein 5'UTR reporter, inhibitor activity; in the data active = inhibition above about 60%;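 note: H4 neuroglioblastoma cells stably carrying SNCA 5'UTR luciferase fusion; 0% = DMSO wells and 100% = positive control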
# HIF activator: HIF pathway transcriptional activators, primary screen, cell-based, U2OS HRE-luciferase, luminescence; U2OS HRE-luciferase reporter; normalized: DMSO 0%, desferrioxamine 100%; activation, % at 7.5 µM (by protocol); hit rate 0.32% among 300,000; AID 1910, 2009;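 active = mean activation of at least 10% of the iron chelator positive control signal, with at least half of replicates also reaching 10%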
# * marks the source's active call; other numbers are inactive results; ? = inconclusive; / = no result shown.
SMILES,KLF5 inhibitor,Wee1 stabilizer,Platelet DG rel,aSyn 5UTR inh,HIF activator
Cc1cccc(NC(=O)CSc2nnc(-c3n[nH]c4ccccc34)o2)c1,-19,2,-6,-180,1
C=CCn1c(SCc2c(C)noc2C)nc2sc3c(c2c1=O)CCCCC3,3,0,-1,65*,-1
COc1ccc(NC(=O)CSc2nccn2Cc2ccco2)cc1OC,-58,/,-7,-33,1
CC(=O)Nc1ccc(S(=O)(=O)Nc2ccccc2C(=O)N2CCCCCC2)cc1,-36,/,22,-1,0
C=CCc1cccc(/C=N/NC(=O)CNc2ccccc2)c1O,7,0,-5,74*,0
CCOc1ccc(-c2cc(CCCC(=O)NCCc3ccc(OC)c(OC)c3OC)no2)cc1,-34,8,4,?,-2
O=c1[nH]c2cc3c(cc2cc1CN(CCc1ccccc1)Cc1nnnn1C1CCCC1)OCCO3,4,4,50*,-25,0
COC(=O)CN(c1cc(C(F)(F)F)ccc1Cl)S(C)(=O)=O,-13,-1,6,3,0
COC(=O)Cc1[nH]n(-c2nc3ccccc3s2)c(=O)c1C(C)=Nc1ccc(C)cc1,-14,-1,-5,98*,-6
COC(=O)Cc1[nH]n(-c2nc3ccccc3s2)c(=O)c1C(C)=Nc1ccc(Cl)cc1,12,-4,17,-29,1
CCN(c1ccccc1)S(=O)(=O)c1ccc(NC(=O)c2nc(S(C)(=O)=O)ncc2Cl)cc1,41,/,6,2,1
CCCCCCN1Cc2ccccc2C1,-22,-2,-3,-117,2
COc1ccc(-c2cc(CCCC(=O)NCCc3ccccc3)no2)cc1,-45,5,5,-52,1
Cc1cc(C)n(Cc2cccc(C(=O)N/N=C/c3ccncc3)c2)n1,-15,/,-4,4,0
COC(=O)C1=C(N)Oc2cc(N(C)C)ccc2C1c1ccccc1OC (centres undefined),-6,-1,-2,83*,1
COc1cc(/C=C(/C#N)C(=O)Nc2ccccc2)ccc1OCc1ccc(C(=O)O)cc1,-62,-3,-4,-15,0
CCc1n[nH]c(=S)n1/N=C/c1c(C)nn(-c2ccccc2)c1Cl,-5,0,-11,106*,0
CC1(C)C(C#N)=C(N)OC2=C1C(=O)CCC2,5,2,10,21,0
CC1=C(C(=O)Nc2ccccn2)C(c2ccc(Cl)cc2)NC(=S)N1 (centres undefined),-9,9.9*,-2,-122,1
COc1ccc(/C=C2\SC(=O)N(CCCC(=O)Nc3ccc(C(=O)O)cc3)C2=O)cc1OC,-6,/,11,73*,-2
Cc1ccnc(N2CCC(C(=O)NNC(=O)COc3cccc4ccccc34)CC2)n1,-18,0,-1,14,0
COc1ccc(/C=N/Nc2nccnc2Cl)c(OC)c1,-32,1,54*,-111,3
Cn1c(CCNC(=O)c2ccco2)nc2cc(NC(=O)C3CCCCC3)ccc21,-28,-1,-3,-50,176*
CCOC(=O)c1ccc(-n2c(N)c(C(=O)NCC3CCCO3)sc2=S)cc1 (centres undefined),-5,0,-4,5,1
Cc1ncsc1C(=O)Nc1nc2c(s1)CCCC2,-114,3,61*,-159,2
SMILES,KLF5 inhibitor,Wee1 stabilizer,Platelet DG rel,aSyn 5UTR inh,HIF activator
COc1cc2c(cc1OC)C(c1ccc(Br)cc1)NCC2 (centres undefined),/,/,-12,63*,0
CCOC(=O)c1sc2cccc(F)c2c1N,-1,33*,4,-39,1
c1ccc(CN2CCC(Nc3nc(-c4cccs4)nc4ccccc34)CC2)cc1,-13,-1,2,62*,-4
Cc1ccc(NC(=O)C(=O)NCCOc2ccc(Cl)cc2)c(C)c1,2,1,-7,19,1
Cc1ccc(NC(=O)CSc2n[nH]c(-c3cccnc3)n2)c(Br)c1,-6,/,3,-6,-21
CC(=O)c1ccc(NC(=O)C(C)OC(=O)c2ccc3c(c2)nc(C)n3-c2ccccc2)cc1 (centres undefined),-38,8.8*,5,-91,2
CCc1ccc(/C=C2\SC(=S)N(CCC(=O)Nc3cc(C)on3)C2=O)cc1,-3,-1,-3,69*,-1
COC(=O)Nc1ccc(S(=O)(=O)N(C)C)cc1,-33,-1,16,0,29*
O=C(N/N=C\c1ccc([N+](=O)[O-])s1)c1cncc(Br)c1,-19,-2,0,77*,0
COc1ccc(C(NC(C)=O)c2cc(Cl)c3cccnc3c2O)cc1OC (centres undefined),-35,2,3,46,4
C#CCOCCOCCOCCNc1nc(N2CCN(C(=O)CCCCCCCCCCNC(=O)[C@H](CCCCN)n3cc(C[C@@H](C)CC)nn3)CC2)nc(N2CCN(C(=O)CCCCCCCCCCNC(=O)[C@H](CCCCN)n3cc(C[C@@H](C)CC)nn3)CC2)n1,/,/,3,107*,-8
CC(C)(C)c1ccc(Oc2ccc(NC(=O)c3ccccc3C(=O)O)cn2)cc1,-1,-1,3,86*,2
C[C@@H](C(=O)NCc1ccccc1)[C@@H]1C[C@@]1(C)[C@@H](NC(=O)OCc1ccccc1)c1ccccc1,-3,-1,-1,0,1
O=C(/C=C/c1ccco1)Oc1cc(Br)cc(/C=N/NC(=O)c2ccccc2O)c1,-5,-2,-6,96*,97*
Cc1ccc2c(c1)N(C(=O)CCC(=O)NCCCN1CCN(C)CC1)CC(C)O2 (centres undefined),-18,/,-2,-9,0
CCOC(=O)[C@@H]1[C@H]2COc3ccccc3[C@H]2N2C(=O)N(c3ccc(C(F)(F)F)cc3)C(=O)[C@]12C,-12,/,1,1,1
Cc1cc(C)nc(N/N=C/C2=C(O)CC(c3ccccc3)CC2=O)n1 (centres undefined),27,0,-3,53,22*
COc1ccccc1-c1cc(C(=O)N2CCCc3ccccc32)no1,-20,9.8*,1,-44,0
COc1ccccc1C(=O)COC(=O)c1ccc(N(C)C)cc1,-71,-1,5,-218,4
COc1ccccc1OCc1nnc(SCC(=O)NCc2ccco2)n1-c1ccccc1,0,1,-1,-12,423*
CC1CCC(C(C)C)C(OC(=O)Cn2c(-c3ccc(F)cc3)[n+](C)c3ccccc32)C1 (centres undefined),-9,-2,/,/,/
Cc1ccc(C(=O)Nc2nc(C)c(C(=O)Nc3ccc4c(c3)CCC4)s2)cc1,-48,9.8*,-2,-23,2
CCCC(NCC(O)COc1ccc(-c2ccccc2)cc1)c1ccccc1 (centres undefined),-8,8,1,83*,-7
Cc1ccc(C(c2nnnn2C2CCCC2)N2CCc3ccccc32)cc1 (centres undefined),-11,9.1*,-4,-60,2
C/C(=N/OC(=O)c1ccc(C)cc1)c1cccs1,0,-2,59*,-8,1
COCCCN1CC(=O)N2C(c3cccc(OC)c3OC)c3[nH]c4ccccc4c3C[C@H]2C1=O (some centres undefined),-33,/,-1,7,-1
O=C(C1=NN[C@@H]2C(=O)N(c3cccc(F)c3)C(=O)[C@H]12)C(c1ccccc1)c1ccccc1,2,-2,-2,0,0
Cc1ccc2oc(/N=C(\N)NC(=O)C(C)(C)C)nc2c1,44,-5,24,96*,-4

# Source: PubChem (several laboratories)
